Compound activity deposited in PubChem BioAssay by several laboratories.
TWEAK Fn14 block – inhibitors of TWEAK-Fn14 interaction signaling; TWEAK-stimulated Fn14 reporter cells, luciferase luminescence, 8 h; AID 1159606; inhibition, % at 10 µM; actives 2% (n = 360,000); in the data active = inhibition above about 50%
HSP90 refold inh – inhibitors of HSP90 luciferase refolding in rabbit reticulocyte lysate; inhibition, % at 5.6 µM; actives 0.91% (n = 290,000); luciferase refolding luminescence, 3 h;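 active = inhibition above the screen-wide mean plus 3 SD, computed separately per campaign, cut at about 16% in these data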;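 note: 0% = DMSO wells and 100% = 60 µM geldanamycin wells; inhibitors lower the luminescence because luciferase stays unfolded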
TROY signal inh – TROY signaling inhibition; Q293 LMP1-TROYcd NF-kB luciferase reporter, 4 h; actives 0.98% (n = 360,000); inhibition, % at 10 µM;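 active = compounds whose plate-normalised and pattern-corrected inhibition of the luciferase reporter signal at the single screening dose is 50% or more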
LGR2 inh – blocks bursicon-induced cAMP signaling via Drosophila LGR2; HEK293 LGR2, CRE-luciferase, bursicon-stimulated, 4 h; inhibition, % at 9.99 µM; actives 0.35% (n = 380,000); AID 720647;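 active = drop in luminescence signal, shown as inhibition above about 50% in the replicate tests, limit read from the data, passing the limit was not always enough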;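 note: agonist challenge used bursicon conditioned medium at about half maximal strength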
aDG glyco act – alpha-DG glycosylation activation | Pro5-aDG cells, alpha-DG glycosylation AlphaScreen (IIH6); 0% Pro5, 100% B10-LARGE cell signal | activation, % at 10 µM | actives 0.22% (n = 360,000);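 active = activation of at least 8% versus controls, or a plate z-score of at least 8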;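 note: Pro5 are CHO cells carrying HIG-tagged alpha-DG that lacks glycosylation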
EBV LMP1 NFkB – Epstein-Barr LMP1 NF-kappaB reporter inhibition. LMP1-induced NF-kappaB luciferase reporter cells, luminescence. inhibition, % at 12.5 µM. actives 0.69% (n = 350,000); in the data active = inhibition above about 41%;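 note: 0% = neutral control wells and 100% = reference inhibitor control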
* hit, by the source's call; · = no result given. In the library only some 2.6% were active in any assay of this set; here they are far more common.

SMILES	TWEAK Fn14 block	HSP90 refold inh	TROY signal inh	LGR2 inh	aDG glyco act	EBV LMP1 NFkB
Cc1ccc(C(=O)C2C(=O)C3CCC2C3)cc1 (configuration not stated)	63*	·	-19	63*	0	·
CCOC(=O)C(=Cc1ccc(Br)cc1)C(=O)OCC	59*	6	28	19	0	6
Cc1oc2c(c1C(=O)O)C(=O)c1ccccc1C2=O	8	7	-13	-6	1	3
COc1ccc(NC(=O)c2cc3c(s2)CCC(C)C3)cc1S(=O)(=O)N1CCOCC1 (configuration not stated)	79*	-6	51*	22	1	20
Cc1cc(=O)n(CCCc2ccccc2)[nH]1	6	·	5	11	2	6
Cc1c(/C=N/NC(=O)c2cccnc2)c2ccccc2n1Cc1ccccc1	56*	1	12	-2	3	3
COCC(=O)N1CCC2(CC1)CN(C(=O)Nc1ccccc1F)[C@H](CO)c1[nH]c3cc(OC)ccc3c12	·	·	·	-17	·	·
c1cncc(-c2ccc3ncnc(NCc4cccs4)c3c2)c1	20	·	11	-21	0	21
O=C(O)CN1C(=O)/C(=C\c2cc(Br)ccc2OCc2ccccc2Cl)SC1=S	-20	-1	50	8	0	-11
N#Cc1c(SCc2ccc(Cl)cc2)sc(C(=O)c2ccccc2)c1N	89*	-4	-1	·	0	1
O=C1NC[C@H](c2ccccc2)OC(=O)[C@@H](Cc2ccc(F)cc2)C/C=C\C[C@H]1CC(=O)N(CCO)Cc1ccccc1	43	·	22	61*	-1	7
Cc1cc(-c2ccccc2)n(-c2cc(N/N=C/c3ccccc3O)ncn2)n1	69*	2	42	13	0	21
Cc1cccc2sc(NNC(=O)c3cc(=O)c4ccccc4o3)nc12	14	-5	-16	-54	0	-24
COc1ccc(C(=O)Sc2ccc(C)cc2)cc1OC	28	4	1	·	0	1
CN1OC[C@@H]2CN[C@H](c3ccc(-c4cc5ccccc5o4)cc3)C[C@@H]21	106*	·	90*	·	0	80*
C[C@@H]1CN([C@@H](C)CO)C(=O)c2c(c3ccccc3n2C)-c2ccccc2CO[C@@H]1CN(C)C(=O)c1ccccc1	·	·	·	-10	·	·
C[C@@H]1CN([C@H](C)CO)C(=O)c2cc(Br)cnc2O[C@H]1CN(C)S(=O)(=O)c1ccc(F)cc1	·	·	·	5	·	·
O=C(C[C@@H]1C[C@@H]2c3cc(NC(=O)NC4CCCC4)ccc3O[C@@H]2[C@H](CO)O1)NCc1cccnc1	·	·	·	7	·	·
CC1CCCCN1C(=O)c1cc(-c2ccc3c(c2)OCO3)on1 (configuration not stated)	24	7	12	-59	0	-32
COc1cccc(-c2cc(C(=O)Nc3cccnc3)no2)c1	69*	11	-16	·	0	5
COc1ccc(CN(C)C[C@H]2OCCCC[C@H](C)Oc3ccc(NC(=O)Nc4ccc(OC)cc4)cc3C(=O)N([C@@H](C)CO)C[C@@H]2C)cc1	·	·	·	-6	·	·
CC1(C)CC(=O)C=C(c2ccc(-c3cnc4ccccc4c3)cc2)C1=O	85*	·	92*	63*	1	-13
N#Cc1ccc(-c2ccc([C@H]3[C@@H](CO)N4CCCCN(S(=O)(=O)c5ccccc5)C[C@@H]34)cc2)cc1	·	·	·	21	·	·
Cc1onc(-c2ccccc2)c1NC(=O)OC(C)c1cccnc1 (configuration not stated)	87*	·	-12	-2	0	-2
Cc1ccc(S(=O)(=O)Nc2ccc(Cl)cc2)cc1NC(=O)c1cc2c(s1)CCCC2	72*	-3	62*	-1	0	-6
SMILES	TWEAK Fn14 block	HSP90 refold inh	TROY signal inh	LGR2 inh	aDG glyco act	EBV LMP1 NFkB
Nc1ccc2nn(-c3ccccc3)nc2c1	30	-2	-8	-59	5.9*	-16
CCOC(=O)C1CCN(CC(=O)Nc2c(C(=O)OC)[nH]c3cccc(Cl)c23)CC1	-1	-2	7	·	0	-2
CCN(CC)CCN1C(=O)/C(=C\c2ccc(Cl)c([N+](=O)[O-])c2)SC1=Nc1ccc(OC)cc1	99*	4	74*	19	-1	30
O=C(Nc1ccc2nc(-c3ccco3)c(-c3ccco3)nc2c1)NC1CC1	73*	9	4	·	0	-3
CCOc1ccc(C(=O)NC(=S)N(Cc2ccccc2)Cc2ccccc2)cc1	19	4	42	2	0	50*
Cc1ccc(NC(=O)CSc2ccc(-c3ccc4c(c3)OCO4)nn2)cc1F	-25	-5	-69	-13	0	-26
COc1ccc(/C=C2/SC(=S)N(CCCC(=O)Nc3ccccc3C(=O)O)C2=O)cc1	92	13	75*	-3	0	17
Cc1c(C(=O)N2CCN(c3ccc([N+](=O)[O-])cc3)CC2)oc2ccccc12	-5	·	21	-9	1	1
C[C@H](CO)N1C[C@H](C)[C@H](CN(C)S(=O)(=O)c2ccc(Cl)cc2)Oc2c(NS(=O)(=O)c3cn(C)cn3)cccc2C1=O	·	·	·	-1	·	·
N[C@@H]1CC[C@@H](CCn2cc(C3CCCCC3)nn2)O[C@H]1CO	·	·	·	-27	·	·
CC(=O)Oc1ccc(OC(C)=O)c(SCCCCCCl)c1	76*	1	-15	18	0	-72
C/C(=N\NC(=O)COc1ccccc1-c1ccccc1)c1ccccn1	-71	2	22	25	-1	41*
O=[N+]([O-])c1cccc(-c2nc(-c3ccccn3)no2)c1	39	6	-40	46	0	11
Cc1ccccc1C1=C/C(=C(\SS/C(C(=O)c2ccc(OCC(=O)O)c(Cl)c2Cl)=C2\C=C(c3ccccc3C)SS2)C(=O)c2ccc(OCC(=O)O)c(Cl)c2Cl)SS1	57*	·	39	·	0	13
COC(=O)c1ccc(NC(=O)c2cc3sccc3n2C)cc1	56*	-4	-24	·	0	-8
NCCc1c(-c2ccccc2)n(-c2ccccc2)c2ccccc12	-22	4	-14	58*	-1	-12
COc1ccc(-c2cnc3c(c2)C(=O)N([C@H](C)CO)C[C@@H](C)[C@@H](CN(C)C)O3)cc1	·	·	·	1	·	·
Cc1sc2ncn(CC(=O)N3CCC(C(N)=O)CC3)c(=O)c2c1S(=O)(=O)N1CCOCC1	4	-3	-18	-2	0	46*
O=[N+]([O-])c1ccc(N2CCN(Cc3cccc([N+](=O)[O-])c3)CC2)cc1	-7	1	-5	1	0	54*
CC(=O)N(C)c1ccc(N=Nc2c(C)[nH]n(-c3ccccc3)c2=O)cc1	26	-1	-5	9	0	0
CC(C)Cc1nc2oc3c(Cl)ncnc3c2c2c1CCCC2	9	1	73*	6	0	11
